In PubChem BioAssay AID1159580 (chemical genetic matrix, 2015):
Where “and” joins values, the source holds several entries; their conditions need not be identical. Equal entries are not always repeated. Hit rate of the full screen: of about 5,500 compounds, about 2,000 (36%) were called active. Another 18% or so got no clear call; they are omitted. No stated cut-off is given here; in the data, active means normalized growth mostly below about 0.91 (no sharp cut-off); inconclusive means no clear call, values can overlap the other calls; inactive means mostly above about 0.92. The list shows a part of the results.

Assay: chemical genetic growth profiling, strain panel (AID 1159580);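 further: tested at 20 µM; growth read once vehicle control cultures reached saturation at 30 °C; 1 = growth at the plate median or of vehicle wells; lower values mean less growth of the strain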
Conditions: S. cerevisiae deletion strains, growth OD

Measured: normalized growth

CC(=O)Oc1ccccc1C(=O)Oc1ccccc1C(=O)O
inactive: locus YAL013W, strain DEP1, active compounds read low 0.989 | locus YAL021C, strain ccr4, active compounds read low 1.01 | locus YAL026C, strain drs2, active compounds read low 1.01 | locus YAL030W, strain snc1, active compounds read low 1 | locus YBL061C, strain skt5, active compounds read low 1 | locus YBR009C, strain hhf1, active compounds read low 1.01 | locus YBR021W, strain FUR4, active compounds read low 0.981 | locus YBR023C, strain chs3, active compounds read low 0.998 | locus YBR171W, strain sec66, active compounds read low 1 | locus YBR229C, strain ROT2, active compounds read low 0.992 | locus YBR231C, strain swc5, active compounds read low 0.995 | locus YBR279W, strain paf1, active compounds read low 1 | locus YCL011C, strain gbp2, active compounds read low 1.02 | locus YCL016C, strain dcc1, active compounds read low 1 | locus YCL029C, strain bik1, active compounds read low 0.98 | locus YCL069W, strain vba3, active compounds read low 1 | locus YCR088W, strain abp1, active compounds read low 1 | locus YDL005C, strain med2, active compounds read low 0.995 | locus YDL035C, strain GPR1, active compounds read low 1 | locus YDL040C, strain nat1, active compounds read low 1 | locus YDL074C, strain BRE1, active compounds read low 1.01 | locus YDL101C, strain DUN1, active compounds read low 0.997 | locus YDL134C, strain PPH21, active compounds read low 1.02 | locus YDL185W, strain tfp1, active compounds read low 0.987 | locus YDL192W, strain arf1, active compounds read low 0.993 | locus YDR001C, strain nth1, active compounds read low 1.01 | locus YDR069C, strain doa4, active compounds read low 0.996 | locus YDR101C, strain arx1, active compounds read low 0.994 | locus YDR137W, strain rgp1, active compounds read low 1 | locus YDR150W, strain NUM1, active compounds read low 0.996 | locus YDR159W, strain sac3, active compounds read low 0.962 | locus YDR162C, strain NBP2, active compounds read low 1.02 | locus YDR195W, strain ref2 0.962 | locus YDR297W, strain sur2, active compounds read low 1.01 | locus YDR318W, strain mcm21, active compounds read low 0.986 | locus YDR334W, strain swr1, active compounds read low 1 | locus YDR335W, strain msn5, active compounds read low 1 | locus YDR388W, active compounds read low 0.986 | locus YDR392W, strain spt3, active compounds read low 0.954 | locus YDR502C, strain sam2, active compounds read low 0.985 | locus YEL003W, strain gim4, active compounds read low 1.01 | locus YEL037C, strain rad23, active compounds read low 1 | locus YEL061C, strain CIN8 (second series), active compounds read low 1.01 | locus YEL061C, strain CIN8, active compounds read low 0.999 | locus YER015W, strain faa2, active compounds read low 0.997 | locus YER016W, strain bim1, active compounds read low 1 | locus YER110C, active compounds read low 0.98 | locus YER111C, strain swi4, active compounds read low 0.994 | locus YER155C, strain BEM2 (second series), active compounds read low 1.02 | locus YER155C, strain BEM2, active compounds read low 0.986 | locus YER167W, strain BCK2, active compounds read low 0.991 | locus YFR010W, strain ubp6, active compounds read low 1.02 | locus YGL078C, strain dbp3, active compounds read low 0.977 | locus YGL086W, strain mad1, active compounds read low 0.984 | locus YGL167C, strain pmr1, active compounds read low 0.996 | locus YGL173C, strain kem1, active compounds read low 1.02 | locus YGL227W, strain vid30, active compounds read low 0.998 | locus YGL240W, strain doc1, active compounds read low 0.978 | locus YGL248W, strain PDE1, active compounds read low 0.992 | locus YGL253W, strain hxk2, active compounds read low 0.996 | locus YGR078C, strain PAC10, active compounds read low 1.01 | locus YGR135W, strain pre9, active compounds read low 0.999 | locus YGR229C, strain SMI1, active compounds read low 1.01 | locus YGR252W, strain gcn5, active compounds read low 0.966 | locus YHR013C, strain ard1, active compounds read low 1.01 | locus YHR027C, strain rpn1, active compounds read low 0.985 | locus YHR030C, strain SLT2, active compounds read low 0.991 and 0.986 | locus YHR079C, strain IRE1 (second series), active compounds read low 0.983 | locus YHR079C, strain IRE1, active compounds read low 0.995 | locus YHR094C, strain hxt1, active compounds read low 0.98 | locus YHR129C, strain ARP1, active compounds read low 1 | locus YHR142W, strain chs7, active compounds read low 1.01 | locus YHR200W, strain rpn10, active compounds read low 0.97 | locus YIL066C, strain RNR3, active compounds read low 0.982 | locus YIL073C, strain SPO22, active compounds read low 0.975 | locus YIL125W, strain kgd1, active compounds read low 0.977 | locus YIR030C, strain dcg1, active compounds read low 0.983 | locus YJL092W, strain hpr5, active compounds read low 1.01 | locus YJL095W, strain BCK1 (second series), active compounds read low 0.997 | locus YJL095W, strain BCK1, active compounds read low 1.01 and 1 | locus YJL115W, strain asf1, active compounds read low 1.01 | locus YJL129C, strain trk1, active compounds read low 1.01 | locus YJL134W, strain LCB3, active compounds read low 0.992 | locus YJL154C, strain vps35, active compounds read low 1 | locus YJL164C, strain tpk1, active compounds read low 0.996 | locus YJL166W, strain qcr8, active compounds read low 1.01 | locus YJL168C, strain set2, active compounds read low 0.981 | locus YJL187C, strain SWE1 (second series), active compounds read low 0.993 | locus YJL187C, strain SWE1, active compounds read low 1.01 | locus YJR043C, strain POL32, active compounds read low 0.995 | locus YJR066W, strain TOR1, active compounds read low 0.905
